The values that follow come from PubChem BioAssay.

The structures appear in SMILES notation. Active and inactive are the calls of the source.

Test [1] is described as follows: small molecules captured by biotinylated probe aFSTL3 – biochemical, small-molecule microarray, fluorescence 635/667, stem cell growth factor project, primary screen (AID 1064).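 Also: measures binding of the biotinylated anti-FSTL3 antibody to printed compounds.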 The following applies: higher = more signal.
Test [2] can be described thus: binders from COS7 lysate, DM2A8 probe, primary screen, torsin A project, cell lysate, small-molecule microarray, fluorescence 635/667 (AID 1065). The following applies: higher = more signal, COS7 lysate expressing mutant human TOR1A.
Test [3] in a line: small molecules captured by biotinylated probe aFGF2 – biochemical, small-molecule microarray, fluorescence 635/667, stem cell growth factor project, primary screen (AID 1067).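 Also: measures binding of biotinylated aFGF2 protein to printed compounds on slides; z-score merges feature fluorescence and signal-to-noise across triplicate slides.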 The following applies: higher = more signal.
Test [4] can be described thus: small molecules captured by biotinylated probe aFGF10 – biochemical, small-molecule microarray, fluorescence 635/667, stem cell growth factor project, primary screen (AID 1071).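 Also: score merges 667 nm spot intensity and signal to noise from triplicate slides.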 The following applies: higher = more signal.
In test [5] the target is Neurogenic locus notch homolog protein 2 (Homo sapiens) (UniProt Q04721). The test can be described thus: small molecules binding Notch2 protein – biochemical, small-molecule microarray, 635 nm fluorescence, stem cell growth factors, primary screen (AID 1073). The following applies: higher = more signal.
Sequence of Neurogenic locus notch homolog protein 2 (Homo sapiens) (Q04721 whole entry, looked up, canonical isoform): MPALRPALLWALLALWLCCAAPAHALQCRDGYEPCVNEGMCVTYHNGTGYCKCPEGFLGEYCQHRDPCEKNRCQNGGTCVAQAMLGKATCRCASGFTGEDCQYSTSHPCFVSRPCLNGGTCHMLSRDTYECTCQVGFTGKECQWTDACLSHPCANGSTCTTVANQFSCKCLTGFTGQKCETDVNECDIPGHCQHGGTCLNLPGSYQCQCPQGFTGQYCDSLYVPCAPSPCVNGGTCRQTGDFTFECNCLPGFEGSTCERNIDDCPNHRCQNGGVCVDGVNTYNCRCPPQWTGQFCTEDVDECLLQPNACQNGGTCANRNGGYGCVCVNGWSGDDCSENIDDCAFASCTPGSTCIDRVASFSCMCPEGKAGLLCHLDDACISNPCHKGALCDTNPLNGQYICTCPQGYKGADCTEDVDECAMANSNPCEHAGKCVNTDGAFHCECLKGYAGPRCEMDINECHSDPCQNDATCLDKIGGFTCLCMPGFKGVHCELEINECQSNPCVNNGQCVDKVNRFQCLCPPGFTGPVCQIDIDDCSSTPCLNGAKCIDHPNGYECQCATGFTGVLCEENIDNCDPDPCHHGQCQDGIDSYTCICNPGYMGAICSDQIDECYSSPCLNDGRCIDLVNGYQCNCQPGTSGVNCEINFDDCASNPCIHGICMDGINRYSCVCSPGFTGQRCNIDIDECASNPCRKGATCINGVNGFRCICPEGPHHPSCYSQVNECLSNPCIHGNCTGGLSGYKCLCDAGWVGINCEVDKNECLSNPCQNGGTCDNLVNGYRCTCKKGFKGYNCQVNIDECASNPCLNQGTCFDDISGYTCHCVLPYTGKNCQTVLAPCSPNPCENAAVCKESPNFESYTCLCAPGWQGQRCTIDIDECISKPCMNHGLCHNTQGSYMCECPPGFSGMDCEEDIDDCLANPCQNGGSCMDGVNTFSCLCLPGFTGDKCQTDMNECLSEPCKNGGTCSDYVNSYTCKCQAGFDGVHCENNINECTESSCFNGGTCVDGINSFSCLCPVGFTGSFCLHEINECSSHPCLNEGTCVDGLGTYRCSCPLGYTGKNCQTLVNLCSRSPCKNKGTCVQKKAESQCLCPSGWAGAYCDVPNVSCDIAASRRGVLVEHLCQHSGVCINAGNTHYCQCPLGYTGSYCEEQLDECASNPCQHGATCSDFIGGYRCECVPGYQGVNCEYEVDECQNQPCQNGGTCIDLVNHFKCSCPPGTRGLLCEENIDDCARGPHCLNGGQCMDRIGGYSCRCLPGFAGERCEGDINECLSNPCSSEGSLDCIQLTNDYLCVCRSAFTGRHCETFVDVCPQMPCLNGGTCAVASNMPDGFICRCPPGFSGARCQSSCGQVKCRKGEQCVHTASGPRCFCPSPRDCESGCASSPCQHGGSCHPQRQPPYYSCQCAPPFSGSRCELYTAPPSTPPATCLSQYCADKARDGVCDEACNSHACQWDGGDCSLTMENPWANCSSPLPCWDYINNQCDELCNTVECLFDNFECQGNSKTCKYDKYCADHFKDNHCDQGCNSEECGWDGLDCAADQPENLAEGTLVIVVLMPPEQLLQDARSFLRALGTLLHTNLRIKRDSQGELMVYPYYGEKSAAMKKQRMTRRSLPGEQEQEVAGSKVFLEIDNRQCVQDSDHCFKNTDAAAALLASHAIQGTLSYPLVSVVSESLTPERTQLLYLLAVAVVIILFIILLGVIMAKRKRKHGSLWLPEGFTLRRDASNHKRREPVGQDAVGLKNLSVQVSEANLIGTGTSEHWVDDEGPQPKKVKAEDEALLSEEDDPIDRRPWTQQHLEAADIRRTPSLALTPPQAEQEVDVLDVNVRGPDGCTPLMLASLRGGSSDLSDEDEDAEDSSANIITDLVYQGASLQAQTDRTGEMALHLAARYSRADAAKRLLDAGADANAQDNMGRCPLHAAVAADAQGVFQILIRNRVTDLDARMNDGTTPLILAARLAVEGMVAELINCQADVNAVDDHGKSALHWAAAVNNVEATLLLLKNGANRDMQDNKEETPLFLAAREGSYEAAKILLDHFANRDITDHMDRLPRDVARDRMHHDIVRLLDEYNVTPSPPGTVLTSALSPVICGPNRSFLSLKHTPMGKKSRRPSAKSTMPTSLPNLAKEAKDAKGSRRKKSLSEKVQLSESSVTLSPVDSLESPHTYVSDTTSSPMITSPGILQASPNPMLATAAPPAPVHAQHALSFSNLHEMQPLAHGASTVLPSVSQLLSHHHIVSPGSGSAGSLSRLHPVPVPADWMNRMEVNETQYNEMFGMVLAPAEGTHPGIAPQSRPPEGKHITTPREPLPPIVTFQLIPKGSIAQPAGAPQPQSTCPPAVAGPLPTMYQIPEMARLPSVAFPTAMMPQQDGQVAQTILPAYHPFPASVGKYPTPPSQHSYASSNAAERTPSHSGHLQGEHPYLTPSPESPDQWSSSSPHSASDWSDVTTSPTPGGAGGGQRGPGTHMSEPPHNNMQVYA
The target of test [6] is Pro-neuregulin-1, membrane-bound isoform (Homo sapiens) (UniProt Q02297). The experiment in a line: small molecules binding neuregulin-1 protein – biochemical, small-molecule microarray, fluorescence 635/667, psychiatric disease protein project, primary screen (AID 1075).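 Also: score combines 667 nm spot fluorescence with signal to noise.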 The following applies: NRG1 binding, 635 nm fluorescence, higher = more signal.
Sequence of Pro-neuregulin-1, membrane-bound isoform (Homo sapiens) (Q02297 whole entry, looked up, the tested form may be a part, canonical isoform): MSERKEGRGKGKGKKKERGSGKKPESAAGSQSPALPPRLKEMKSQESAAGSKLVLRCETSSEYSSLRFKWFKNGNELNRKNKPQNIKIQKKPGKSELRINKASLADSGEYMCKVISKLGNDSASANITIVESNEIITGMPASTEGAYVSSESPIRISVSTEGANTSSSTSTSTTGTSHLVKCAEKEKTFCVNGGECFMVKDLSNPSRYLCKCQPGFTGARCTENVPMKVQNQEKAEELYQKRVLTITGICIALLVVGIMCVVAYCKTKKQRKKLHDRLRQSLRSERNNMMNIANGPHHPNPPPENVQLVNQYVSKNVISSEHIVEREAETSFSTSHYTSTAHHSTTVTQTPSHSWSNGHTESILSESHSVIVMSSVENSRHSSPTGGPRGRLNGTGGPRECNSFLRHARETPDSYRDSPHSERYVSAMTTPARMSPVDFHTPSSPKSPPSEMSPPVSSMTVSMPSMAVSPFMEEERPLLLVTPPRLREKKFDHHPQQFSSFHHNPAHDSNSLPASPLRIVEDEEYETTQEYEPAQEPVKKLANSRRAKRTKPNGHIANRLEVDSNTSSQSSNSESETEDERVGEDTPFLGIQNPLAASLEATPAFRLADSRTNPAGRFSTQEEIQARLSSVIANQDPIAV
The subject of test [7] is Neuregulin-1 EGF-like domain. The experiment in a line: small molecules binding NRG1 EGF domain – biochemical, small-molecule microarray, 635 nm fluorescence, primary screen (AID 1081).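 Also: binding of the protein to compounds printed on small-molecule microarray slides.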 The following applies: higher = more signal.
Test [8] is described as follows: FRG1 expression reporter modulators in myotubes – cell-based, C2C12 myotubes, firefly/Renilla luciferase, luminescence, FRG1 inhibition for FSHD, primary screen (AID 1084). The following applies: FRG1 promoter luciferase, higher = more signal, called active from +8 up or from −8 down.
Test [9] is described as follows: small molecules captured by biotinylated probe aFST – biochemical, small-molecule microarray, fluorescence 635/667, stem cell growth factor project, primary screen (AID 1086).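 Also: score merges 667 nm fluorescence with signal-to-noise of each printed compound spot.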 The following applies: higher = more signal.
Test [10] is described as follows: binders of probe aHhip on microarray, primary screen, stem cell growth factor project, biochemical, small-molecule microarray, fluorescence 635/667 (AID 1087).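 Also: score merges spot fluorescence at 667nm with spot signal to noise ratio.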 The following applies: higher = more signal.

For the molecule `CCCCN1CC=CC23O[C@@H]4/C=C\CCC(C)OC(=O)C4[C@H]2C(=O)N(CCCCCCO)[C@@H]3C1=O` (stereo not given in full), the composite z-score in test [1] is 0.666; in [2], 0.345; in [3] it was -0.0712; in test [4] it was 0.867; in [5] it was -0.625; in [6], 0.272. For the same molecule, the composite z-score in test [7] was 1.59; in [9], -0.213; in test [10], -0.119. Also, in [8], the z-score is 0.189 (inactive).
Turning to `CC(=O)N1Cc2ccccc2C[C@]2(N=C(c3ccc(OCCCO)cc3)O[C@@H]2c2ccccc2)C1=O`, the composite z-score worked out at 0.864 in test [1]; 0.688 in test [2]; 0.0512 in test [3]; 0.458 in test [4]; 0.875 in test [5]; 1.04 in test [6]. The composite z-score in test [7] is 1.34; in test [9], 0.33; in [10], -0.238. The z-score in test [8] is -2.24 (inactive).
`COC(=O)[C@@]1(Cc2ccc(F)cc2)[C@H]2c3cc(C(=O)N4CCCC4)n(CCc4c[nH]c5ccc(OC)cc45)c3C[C@H]2CN1C(=O)c1ccccc1`: the composite z-score is 1.66 in [1]; -0.619 in test [2]; 0.803 in [3]; 1.3 in [4]; 1.58 in test [5]; 1.46 in [6]. Further, the values for the composite z-score in [7], in test [9] and in test [10] were 1.19, 2.02 and 0.413, respectively. In test [8], the z-score is 1.61 (inactive).
For the molecule `C=CCOC(=O)[C@H]1[C@@H]2C(=O)O[C@@H](c3ccccc3)[C@@H](c3ccccc3)N2[C@@H](c2ccc(OCCOC(=O)[C@H]3C[C@H]4C(=O)N[C@@H](Cc5ccccc5)C(=O)N4[C@H]3c3cccc(OCCO)c3)cc2)[C@]12C(=O)Nc1ccc(I)cc12`, the composite z-score is -0.36 in [1]; 0.876 in [2]; 0.0422 in test [3]; 0.66 in test [4]; 0.118 in [5]; 1.35 in [6]. Besides, the composite z-score in [7] came out at 1.21; in test [9], 0.0086; in test [10] it was 0.122. In addition, the z-score in test [8] was 0.633 (inactive).
Regarding `COCC(=C=CC[C@H](O)c1cccc(OCCO)c1)C[C@H](O)c1ccccn1`, the composite z-score was -0.203 in test [1]; -0.3 in test [2]; -0.135 in [3]; 0.18 in test [4]; -0.542 in [5]; 1.24 in test [6]. Besides, the results for the composite z-score in test [7], in test [9] and in [10] were 1.44, 0.395 and -0.0618, respectively. Besides, in test [8], the z-score is 0.0158 (inactive).
Turning to `C=CC[C@H](OC(=O)Nc1ccc(OC)cc1)c1ccc(O)c2ccccc12`, the composite z-score in test [1] is -0.471; in [2], 0.38; in test [3], -0.0894; in [4], 0.517; in test [5] it was 1.28; in test [6], 0.473. Also, the values for the composite z-score in test [7], in [9] and in test [10] were 0.933, 0.0069 and 0.176, respectively. Moreover, the z-score in test [8] is 6.36 (inactive).
Take `Cc1ccc(F)cc1S(=O)(=O)N[C@@H]1CCN(Cc2ccc(OC(C)C)cc2)C1`: the composite z-score was -0.0929 in test [1]; 0.571 in [2]; -0.115 in test [3]; -0.209 in test [4]; -0.863 in [5]; -0.136 in test [6]. Also, the composite z-score in test [7] was 0.288; in test [9] it was -0.192; in [10] it was -0.257. Also, in test [8], the z-score is -1.22 (inactive).
`CC(C)(C)OC(=O)CC[C@@]1(C(=O)O)N=C(c2ccc(OCCCO)cc2)O[C@@H]1c1ccccc1`: the composite z-score in test [1] was 0.308; in [2], -0.648; in test [3] it was -0.0459; in test [4], 0.13; in test [5], 0.347; in test [6], 1.96. Moreover, the composite z-score in test [7] was found to be 1.53; in test [9], 0.398; in [10], 0.24. Besides, the z-score in [8] is 0.853 (inactive).
Consider `C=C(COC)/C(=C/C[C@@H](OC(=O)c1ccncc1)c1ccc(OCCO)cc1)c1cnc2ccccc2c1`, for which the composite z-score in test [1] is -0.0384; in [2], 0.651; in test [3], 0.124; in [4], 1.15; in test [5], 1.74; in test [6], -0.578. The composite z-score in [7] is 1.2; in [9], 0.28; in test [10], -0.0994. Moreover, in test [8], the z-score was -1.73 (inactive).
Turning to `[N-]=[N+]=NCc1ccccc1C[C@]1(C(=O)NCC(O)CO)N=C(c2ccc(OCCCO)cc2)O[C@H]1c1ccccc1CN=[N+]=[N-]` (stereo not given in full), the composite z-score in test [1] came out at 0.0591; in [2], 0.696; in test [3], 0.139; in test [4] it was 1.14; in test [5], 0.566; in test [6] it was 1.34. Further, the composite z-score in [7] is 1.16; in test [9], 0.723; in test [10], -0.0618. For the same molecule, the z-score in [8] is -0.799 (inactive).
Turning to `COc1ccccc1CN1C(=O)c2ccccc2[C@](Cc2ccccc2I)(C(=O)NC(C)C)[C@@H]1c1ccc(CO)cc1`, the composite z-score is -0.515 in [1]; 0.49 in test [2]; -0.0296 in [3]; 0.732 in test [4]; 1.43 in test [5]; 1.7 in test [6]. Besides, the composite z-score in test [7] came to 1.15; in test [9], 0.614; in test [10], 0.0373. Besides, the z-score in test [8] was -2.79 (inactive).
For the molecule `CC(C)CNC(=O)[C@@]1(c2ccc([N+](=O)[O-])cc2)CC(=O)N(C2CCCCC2)[C@@H]1c1ccc(CO)cc1I`, the composite z-score in test [1] was 0.0706; in test [2], 0.148; in test [3] it was -0.0728; in test [4], -0.186; in test [5], 0.421; in test [6], 1.14. For the same molecule, the composite z-score is 0.734 in test [7], -0.126 in test [9] and -0.335 in [10]. For the same molecule, the z-score in test [8] was -0.35 (inactive).
Turning to `CC1CC/C=C\[C@H]2OC34C=CCN(c5ccc6ccccc6c5)C(=O)[C@H]3N(C(CO)C(C)C)C(=O)[C@@H]4C2C(=O)O1` (stereo not given in full), the composite z-score was -0.729 in [1]; -0.0684 in test [2]; -0.0598 in test [3]; -0.0104 in [4]; -0.477 in [5]; 1.93 in test [6]. For the same molecule, the composite z-score in test [7] is 1.43; in [9], -0.25; in test [10], -0.132. In addition, in test [8], the z-score was 0.718 (inactive).
